# Experimental data taken from ChEMBL document CHEMBL4513216, “Probing the Open Global Health Chemical Diversity Library for Multistage-Active Starting Points for Next-Generation Antimalarials” (ACS Infect Dis, 2020).
# Hit rate of the full screen: of about 68,000 compounds, about 2,700 (4%) showed an effect of 50% or more. Many of the other results were omitted from the sample, so strong results are more common in it than they were.
# Tested on: Plasmodium berghei
# Test: Screen against P. berghei liver stage (PbLuc), transformed with Luciferase, at 2uM
# Format: functional, HepG2
# Settings: tested at 2 uM
row,SMILES,INHIBITION [%]
1,CCN(CC)C(=O)c1ccn(COc2ccc(F)cc2)n1,17.7
2,Cc1nc(CN2CCCC(NCc3ccsc3)C2)no1 (stereo not given),20.28
3,COCC(O)CN(C)C(=O)NC1CCN(Cc2ccccn2)CC1 (stereo not given),54.85
4,Cc1cc(Cn2cc(C#N)c(=O)c3ccccc32)no1,-0.45
5,Cc1ccc(C(=O)N2CCC3(CC2)CCN(CCN(C)C)C3=O)cn1,39.92
6,Cn1nc(Br)c2c(NCCS(N)(=O)=O)ncnc21,20.21
7,Cc1nc(CN2CCC3(CC2)NC(=O)CC3c2ccccc2)cs1 (stereo not given),44.43
8,CCCc1cc(CN(C)C2CCSCC2)n[nH]1,36.28
9,CNc1oc(-c2cc(S(=O)(=O)N3CCCCCC3)c(C)o2)nc1C#N,5.96
10,O=C(NCC1CCC(c2nnc(-c3cccnc3)o2)CC1)C1CC1 (stereo not given),43.77
11,Cc1cc(CN(C)C(=O)CN2CC3(CCNCC3)OC2=O)n(C)n1,24.12
12,Cc1cc(C(=O)NCC2OCCc3cn(CC4CC4)nc32)c(C)[nH]1 (stereo not given),-28.58
13,CCC[C@@H]1CN(Cc2cc(C#N)n(C)c2C)C[C@H]1NS(C)(=O)=O,1.88
14,Cc1ccc(C(CNCc2cccn2C)N2CCOCC2)s1 (stereo not given),-24.42
15,CC(C)(O)CN1CCN(C(=O)c2cccn2Cc2cccnc2)CC1,54.5
16,CCS(=O)(=O)N1CCc2c(CN(C)Cc3ccco3)cncc2C1,-21.1
17,CCc1cc(=O)n(CC(=O)N2CCCC2)c(-c2ccc(F)cc2)n1,22.13
18,CCN(CC1CCOC1)C(=O)c1ccccc1N1CCOCC1 (stereo not given),-45.72
19,Cc1cc(CN2C[C@@H]3CN(C(=O)c4cccn4C)CCO[C@@H]3C2)no1,9.45
20,CCCN1CCCn2nc(CNS(=O)(=O)c3cccc(F)c3)cc2C1,39.28
21,Cc1noc(C)c1CN1CCC2(CC1)NC(=O)CC2c1ccncc1 (stereo not given),-12.36
22,Cc1cc(N(C)C)nc(N2CCn3c(nnc3C(C)C)C2)n1,-6.64

row,SMILES,INHIBITION [%]
1,CNC(=O)CN1CCCC1c1ccccc1Br (stereo not given),1.9
2,CNS(=O)(=O)c1ccc(CNC(=O)NCC2CCCO2)cc1 (stereo not given),39.32
3,CCO[C@H]1CCN(S(=O)(=O)c2cn(C)cn2)[C@H]1Cc1ccccc1,-40.45
4,CCN(Cc1cnn(C)c1)C[C@H]1CC[C@@H](Cc2ccc(C)nc2)O1,55.84
5,CCOc1ccccc1NC(=O)N(CCO)Cc1ccsc1,38.66
6,Cc1ccc2[nH]c(-c3cn(C4CCNCC4)nn3)nc2c1C,68.42
7,CCOCc1nc2c(c(NCCNC(C)=O)n1)CCN(C(C)=O)CC2,18.28
8,Cc1ccc(NC2CCN(C(=O)c3cccnc3O)CC2)nn1,-31.57
9,CN(C)C(=O)c1cnc2n1CCN(Cc1ccsc1)C2,54.89
10,c1ccc(CO[C@H]2CC[C@H]3[C@H]2OCCN3CCN2CCCCC2)nc1,27.42
11,CCCC(=O)N1CCC(C(=O)NCCN2CCC(C)CC2)CC1,20.43
12,CCn1ncc(CN2CCc3c(nc(-c4cccnc4)[nH]c3=O)C2)c1C,54.82
13,Cc1nnc(SCC(=O)N2CCc3[nH]nc(C4CCC4)c3C2)o1,22.34
14,Cc1nn(C)c(C)c1NC(=O)CN1CCCC1c1noc(C(C)C)n1 (stereo not given),12.66
15,COCCOCC(=O)N1C[C@@H]2CC[C@H]1CN(C1Cc3ccccc3C1)C2,61.82
16,O=C(CCCc1nc(-c2ccccc2)no1)N1CCN(CCO)CC1,41.76
17,CN(C)c1cccc(C(=O)Nc2cnn(Cc3ccncc3)c2)c1,-34.79
18,O=C1CO[C@@H]2CN(CC3CC3)C[C@H]2N1Cc1cccc(F)c1,52.81
19,O=C(Nc1ncn(CC(=O)N2CCCCCC2)n1)C1CCCO1 (stereo not given),53.03
20,COc1cc(N2CCC3(CCCN(C(=O)c4cccnc4)C3)C2)ncn1 (stereo not given),-15.29
21,COCCC1(C(=O)O)CCCN(C(=O)c2cc(C)oc2C)C1 (stereo not given),-11.55
22,CC(C)CC(NC(=O)c1ccc[nH]1)C(=O)N1CCC(CO)CC1 (stereo not given),20.3

row,SMILES,INHIBITION [%]
1,CN(C)C(=O)c1ccc(C2CCCN2C(=O)CCC2=NNC(=O)CC2)s1 (stereo not given),-11.64
2,O=C(CN1CC(c2nc(-c3ccco3)no2)C1)NCC1CCCO1 (stereo not given),23.01
3,CNC(=O)C1CCN(c2ncc3c(n2)CCN3c2ccccc2)C1 (stereo not given),51.96
4,COc1ccc(C)cc1CN1CCCC1c1noc(C2CC2)n1 (stereo not given),-14.17
5,CCc1nnc(NC(=O)NCCN(C)C(=O)OC(C)(C)C)s1,-23.06
6,CC1CCN(C(=O)[C@H]2CC[C@@H]3[C@@H](CCN3Cc3nccs3)O2)CC1,53.46
7,CC(NC(=O)CCn1cccn1)c1ccc(-n2ccnn2)cc1 (stereo not given),-33.92
8,CN(CCCNC(=O)N1CCCC1c1ccsc1)c1ccccn1 (stereo not given),63.95
9,COc1ccccc1CCNC(=O)CNC1CCc2nc(C)nn2C1 (stereo not given),35.56
10,Cc1ccc(N2CC3(COCCN(Cc4ccncc4)C3)OCC2=O)s1 (stereo not given),-37.34
11,O=C(c1cnc(C2CC2)nc1O)N1CCN(Cc2ccccc2F)CC1,15.34
12,O[C@H]1CCN(CC2CCOC2)[C@H]1Cc1ccncc1 (stereo not given in full),3.56
13,CCN(Cc1ccncc1)C1CCCN(Cc2ccc(F)cc2Cl)C1 (stereo not given),32.26
14,Cc1ccc(CN2CCN(c3cncc(N(C)C)n3)CC2=O)cc1C,27.72
15,CN(C)Cc1nnc(C2CCCN(c3nc(C(N)=O)cs3)C2)n1C (stereo not given),12.29
16,CC(C)[C@@H]1CN(C(=O)CCc2ccc(F)cc2)C[C@H]1C(=O)O,18.63
17,CC1c2ccsc2CCN1Cc1cc2c(cc1O)OCO2 (stereo not given),12.7
18,CC(c1ccccc1)N(C)C(=O)CN1CCCc2cc(F)cc(F)c21 (stereo not given),27.52
19,CCC(C)NC(=O)c1ccc(-c2ccco2)[nH]c1=O (stereo not given),31.51
20,CCc1nnc(CNC(=O)CCC2CCCCN2C)s1 (stereo not given),-22.64
21,CNC(=O)c1ccc(OC)c(NCc2ncc(-c3cccs3)o2)c1,2.67
